Measured values from PubChem BioAssay (NCI).
“And” between values parts separate entries of the source, which are not always exact repeats. Identical values can stand only once. Compounds without any hit were thinned out: in the full panel of roughly 83,000, 20% have a hit.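 Single-dose data. Exposure time 48 hours. Values below 10 considered active.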 The source made the active and inactive calls.

These compounds were tested on MDA-MB-468 breast (assay: NCI-60 one-dose screen, 48 h (100 = growth as untreated, 0 = no growth, -100 = all killed)). Conditions: 10 µM unless noted.

| SMILES | growth |
| --- | --- |
| COC1=CC(c2ccc[nH]2)=N/C1=C\c1[nH]c(C)c(C(=O)CCCCC(=O)Nc2ccccc2)c1C | -10.7% (active) |
| Cc1cc(O)c(C2=NN(c3ccc(S(N)(=O)=O)cc3)C(c3ccc(N(C)C)cc3)C2)c(C)c1Cl (stereo not given) | 91.1% (inactive) |
| C=C(C[C@](O)(C(=O)/C=C/c1ccc(Cl)cc1)C(=O)OC)c1ccccc1 | 69.5% (inactive) |
| Cc1cc(O)c(C(C)C)cc1S(=O)(=O)O (tested in a mixture with another compound) | 91.8% (inactive) and -40.1% (active) and 115% (inactive) |
| c1ccc(Nc2nc(Nc3ccccc3)nc(Nc3ccccc3)n2)cc1 | 93.8% (inactive) |
| CCOC(=O)c1cc(C(=O)c2cc(OC)c(OC)c(OC)c2)n2c1ccc1c3cccnc3ccc12 | 61.5% (inactive) |
| Oc1ccc(CCC2CCNc3ccccc32)cc1 (stereo not given) | 46.8% (inactive) |
| COc1cccc(-c2nc3sccn3c2-c2ccnc(NCCNS(=O)(=O)c3c(Cl)cccc3Cl)c2)c1 | 56.8% (inactive) |
| CN(C)CCOC(=O)Nc1ccccc1Cl | 113% (inactive) |
| N/C(=C\C(=O)n1nc(-c2ccccc2)cc1N)c1ccccc1 | 19.2% (inactive) |
| O=C(Nc1ccccc1Cl)OCCN1CCOCC1 | 109% (inactive) |
| O=C1OC[C@H]2[C@H](c3ccc(O)c(O)c3)c3cc(O)c(O)cc3C[C@H]12 | 93.3% (inactive) |
| COc1ccc(-c2nc(SCCC(C)C)nc(N/N=C(/C)c3ccc(N)cc3)c2C#N)cc1 | 103% (inactive) |
| c1cc2nc(-c3cn[nH]c3)c3c(c2cc1-c1cn[nH]c1)C1CCC3C1 (stereo not given) | 78.9% (inactive) |
| CCOC(=O)NNC(=S)Nc1ccccc1 | 97.7% (inactive) |
| Cc1nc2n[nH]c(N)c2nc1C | 100% (inactive) |
| CS(=O)(=O)Nc1cncc(-c2ccc3ncnc(Nc4cncc(Cl)c4)c3c2)c1 | 16.7% (inactive) |
| CCc1ccc(CCCC(=O)O)cc1 | 107% (inactive) |
| O=C1C(=O)c2c(ccc3ccccc23)-c2ccccc21 | -79.9% (active) |
| CCn1cc(C2NC(=O)c3cc(F)ccc3N2)c2cccc(Cl)c21 (stereo not given) | 7.04% (active) |

| SMILES | growth |
| --- | --- |
| CS(CCCCN=C=S)=NC(=O)c1c(F)c(F)c(F)c(F)c1F (stereo not given) | 30.1% (inactive) |
| N/C(=N\S(=O)(=O)c1ccccc1)Nc1nc2ccccc2s1 | 91% (inactive) |
| CC(C)c1nc(N(C)S(C)(=O)=O)nc(-c2ccc(F)cc2)c1/C=C/C(=O)C[C@@H](O)CC(=O)O | 113% (inactive) |
| C=CCc1cc(OC)c(O)c(OC)c1 | 112% (inactive) |
| CCOC(=O)N1CCC(N=C2CSc3nnc(-c4cc(C(F)(F)F)cc(C(F)(F)F)c4)n3N2)CC1 | 2.22% (active) |
| CNCCN(C)c1ccc(Nc2cc(NC3CC3)n3ncc(C#N)c3n2)cc1NC(C)=O | -54.5% (active) |
| COc1cc(CSc2nc3ccc(Cl)cc3c(=O)n2Cc2ccccc2)cc(OC)c1OC | -13.1% (active) |
| O=C1COCCN1c1ccc(Nc2nc(Cl)nc(OCc3cn(Cc4ccccc4)nn3)n2)cc1 | 62.1% (inactive) |
| O=C1OC(c2ccc(F)cc2)CC1CN1CCOCC1 (stereo not given) | 95.8% (inactive) |
| COc1ccc2c(c1)CCc1c-2n[nH]c1-c1[nH]nc2c1CCc1cc(OC)ccc1-2 | -6.6% (active) |
| CC(=O)Nc1ccc(S(=O)(=O)Cl)cc1 | 95% (inactive) |
| CNC(=O)c1nn(C)c2c1C(C)(C)Cc1cnc(Nc3ccc(N4CCN(C)CC4)cc3)nc1-2 | -13.4% (active) |
| O=C(CN1C(=O)/C(=C/c2ccccc2)SC1=S)N1CCOCC1 | 82.4% (inactive) |
| CCN1C(=O)N(CC)C2C1NC(=S)N2/N=C/C=C/c1cccs1 (stereo not given) | 7.59% (active) |
| CCOC(=O)CC1CSC(c2cccc(Cl)c2)=N1 (stereo not given) | 108% (inactive) |
| NC(N)=NCCCCCNc1noc(Cc2c[nH]c3cc(Br)ccc23)n1 | 1.76% (active) |
| O=C(NNc1ccc(-c2ccccc2)nn1)c1ccc(F)cc1 | 98.2% (inactive) |
| COc1ccc(Oc2[nH]n(C3=Nc4ccccc4Sc4ccccc43)c(=O)c2C#N)cc1 | 98.5% (inactive) |
| COc1cc(NCCCN(CC(C)C)CC(C)C)c2ncccc2c1 | -27.1% (active) |
| Oc1ccccc1/C=N/Nc1nc(N/N=C/c2ccccc2O)nc(N2CCOCC2)n1 | 39.2% (inactive) |
